From PubChem BioAssay
Hits are enriched below; roughly 6.4% of the tested compounds scored in any of these assays.
Gal4-VP16 FLuc = counter-screen for ROR gamma inhibitors: Gal4-VP16 reporter; Drosophila S2 Gal4-VP16 UAS-luciferase, luminescence, 20 h; Potency, µM (series often up to 53.6 µM), for inactives: at the highest dose activity, negative = inhibition, hits mostly inhibitors; hit rate 3.5% among 310,000;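 further: Gal4-VP16 expression switched on by copper sulfate through the metallothionein promoter; nearly all actives have a fitted effect of over 50% in size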
RORg inh = inhibitors of mouse ROR gamma transcriptional activity. AID 2551. Drosophila S2 Gal4-RORgamma UAS-luciferase reporter, 20 h. Potency, µM (doses to about 53.6 µM), without a hit: at the highest dose activity change, negative = inhibition, actives largely listed as inhibitors. hit rate 5.4% among 310,000. P51450; further: nearly all actives have a fitted effect of over 60% in size
Target sequence (P51450 whole entry, looked up, the tested form may be a part): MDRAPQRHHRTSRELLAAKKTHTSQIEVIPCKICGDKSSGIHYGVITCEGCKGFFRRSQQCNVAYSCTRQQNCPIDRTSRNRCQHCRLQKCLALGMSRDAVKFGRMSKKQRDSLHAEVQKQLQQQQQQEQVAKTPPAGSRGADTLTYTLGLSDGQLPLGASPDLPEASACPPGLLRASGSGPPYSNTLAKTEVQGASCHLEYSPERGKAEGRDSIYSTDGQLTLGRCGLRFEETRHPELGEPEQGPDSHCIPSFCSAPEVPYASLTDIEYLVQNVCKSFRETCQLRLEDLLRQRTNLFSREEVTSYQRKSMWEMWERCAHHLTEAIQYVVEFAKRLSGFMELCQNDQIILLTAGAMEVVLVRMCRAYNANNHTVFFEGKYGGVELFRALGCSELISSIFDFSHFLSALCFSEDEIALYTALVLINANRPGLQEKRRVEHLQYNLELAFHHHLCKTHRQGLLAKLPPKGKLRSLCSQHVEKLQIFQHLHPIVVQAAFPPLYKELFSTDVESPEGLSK
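ROR gamma transcriptional activity was tracked as Gal4-UAS luciferase output in stably transfected Drosophila Schneider cells, with compound added 1 hr before 700 uM copper sulfate induction and a 20 hr ambient-temperature incubation.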
KinaseGlo FLuc = counter-screen: inhibitors of Kinase-Glo firefly luciferase; Potency, µM (series often up to 38.3 µM), without a hit: top-dose activity change, negative = inhibition, usual class: inhibitors; Kinase-Glo luciferase, ATP luminescence, 8 min; Q27757; hit rate 0.28% among 200,000; further: nearly all actives have a fitted effect of over 60% in size
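Inhibition of Kinase-Glo luciferase light generation was assessed at 10 uM ATP in pH 7.2 imidazole buffer, with luminescence measured after eight minutes at ambient temperature.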
The depositor's hits bear a star; ? = inconclusive; / = no result shown; [ ] = remark or other dose. The call rests on the fitted dose curve; in most records, active means well fitted curve in the direction sought with a large enough effect; inconclusive means small, poorly fitted or top-dose-only effect, or another doubt; inactive means no such curve, though single readings can be large; an effect the other way counts as inactive or inconclusive. On the % scale 0 is the no-effect control and ±100 the full control effect; potency means the concentration at half of the fitted maximal effect.

SMILES	Gal4-VP16 FLuc	RORg inh	KinaseGlo FLuc
CCCCOc1ccccc1NC(=O)CC1Nc2ccccc2NC1=O (configuration not stated)	?	10µM*	3%
Cn1cc(/C=C(\NC(=O)c2ccccc2Cl)C(=O)NCCCn2ccnc2)c2ccccc21	-5%	1%	/
Cc1ccccc1C(=O)NC(=S)Nc1sc2c(c1C#N)CCCC2	11µM*	3.5µM*	7%
CC1=NN(C(=O)c2csc(C(C)C)c2)C(O)(C(F)(F)F)C1 (configuration not stated)	4.5µM*	5µM*	3%
CC(=O)c1ccc(NC(=O)c2onc(C)c2Cl)cc1	-15%	10%	/
CCCn1c(N)c(N(CCOC)C(=O)c2cc3c(s2)CCCCC3)c(=O)[nH]c1=O	-2%	11%	/
CC(C)C(NC(=O)CN1C(=O)c2ccccc2C1=O)c1ccccc1 (configuration not stated)	3%	-13%	/
C=CCNC(=O)C1CCN(S(=O)(=O)c2cccs2)CC1	-10%	-16%	/
S=C(Nc1ccc2c(c1)OCO2)NC1CCN(Cc2ccccc2)CC1	-8%	-44%	-6%
COc1ccc(NC(=O)c2ccc3ccccc3c2)cc1	-2%	-33%	/
COc1cccc(CN2CC(C(=O)NCc3ccc(Cl)s3)CCC2=O)c1 (configuration not stated)	-8%	?	/
CC1(C)CNC(=O)CC(C)(C)N1	3%	-8%	-2%
FC(F)(F)c1cnc(NNC(=S)Nc2cccnc2)c(Cl)c1	?	13µM*	-1%
COc1cc(NS(=O)(=O)c2ccc(C)cc2)c2ncccc2c1	0.79µM*	1µM*	3%
CCN(Cc1nc(-c2ccc(OC)c(OC)c2)no1)C(=O)c1ccoc1C	3%	30%	/
CC(C)CCN1C(=O)c2ccc(C(=O)Nc3ccccc3C(=O)O)cc2C1=O	19%	-1%	/
CCN(CC)C(=O)CSc1nc2c(sc(=S)n2-c2ccc(C)cc2C)c(=O)[nH]1	19%	24%	/
COC(=O)c1c(-c2ccccc2)nn(-c2ccccc2)c1C(=O)OC	-12%	-18%	/
Clc1ccc(/C=C/c2nc3ccccc3[nH]2)c(Cl)c1	7.1µM*	?	7.1µM*
O=C(CC1CC2CCC1C2)Nc1nc(-c2ccccn2)cs1 (configuration not stated)	13µM*	3.2µM*	-2%
COc1ccc(NC(=O)c2nc[nH]c2C(=O)N[C@H](C)c2ccccc2)cc1	7.9µM*	6.3µM*	/
CN(C)c1nc(C=C(C#N)C#N)c(Cl)n1-c1ccc(F)cc1	-3%	14µM*	8%
COc1ccc(Cl)cc1C(=O)Nc1nc2ccccc2[nH]1	6.3µM*	2.2µM*	/
C=COCCNC(=S)Nc1ccccc1	-6%	-1%	-2%
Cc1csc(NC(=O)CSc2nnc(-c3ccoc3C)n2C(C)c2ccccc2)n1 (configuration not stated)	-2%	34%	/
SMILES	Gal4-VP16 FLuc	RORg inh	KinaseGlo FLuc
Cc1ccc2cccc(N=Cc3c(C)[nH]n(-c4ccccc4)c3=O)c2n1	1µM*	1µM*	/
O=C(NCc1ccccc1Cl)C1CCCN(S(=O)(=O)c2cccc3nonc23)C1 (configuration not stated)	14%	12%	/
O=C(O[C@@H]1Cc2c(O)cc(O)cc2OC1c1ccc(O)c(O)c1)c1cc(O)c(O)c(O)c1 (some centres not stated)	-5%	-32%	-1%
CN(C)C(=S)NC(=O)C(c1ccccc1)c1ccccc1	?	1.4µM*	3%
Cc1ccc(N=Nc2c(C)[nH]n(C(N)=S)c2=O)cc1C	1.1µM*	0.22µM*	-2%
Cc1ccc(C(C)C)cc1S(=O)(=O)NC1CC(C)(C)NC(C)(C)C1	-6%	?	/
COc1cc(NS(=O)(=O)c2ccc3c(c2)C(C)(C)C(=O)N3C)cc(OC)c1	-1%	-16%	/
Cc1noc(C)c1CSc1ccccc1C(=O)O	-4%	-10%	/
COc1cc(C(=O)Nc2ccc(NC(=O)c3cccc(Cl)c3)nc2)cc(OC)c1OC	19%	13%	/
CCc1cc2c(=O)c(-c3nc4ccccc4n3C)c(C)oc2cc1OC(C)=O	1%	-17%	/
COc1ccc(/C=C/C(=O)C2CC2)cc1COc1cccc(C)c1C	-6%	18%	/
C=CCN(C)NC(=S)Nc1ccccc1	10µM*	5µM*	-2%
O=C(CN(C(=O)CCC(=O)Nc1nccs1)c1ccc(F)cc1)NCCc1ccccc1	2%	34%	/
C/C(CC(=O)Nc1ccc(Cl)c(C(F)(F)F)c1)=N\NC(N)=S	?	11µM*	-1%
N#Cc1ccc(C(=O)Nc2ccc3ccccc3c2)cc1	-2%	-30%	/
Cn1c(=O)c2c(nc(N/N=C/c3ccc(OC(=O)c4ccco4)cc3)n2Cc2ccccc2Cl)n(C)c1=O	-1%	10%	1%
O=C(Nc1ccc(Cl)c(Cl)c1)Nc1ccc(Br)cc1F	13µM*	?	4%
Cc1cc(C#Cc2c(-c3ccccc3)n(C)c3ccccc23)ccc1F	8%	-6%	/
COc1ccc2c(c1)C(=O)[C@H](OC(=O)N[C@H](C)C1CCCCC1)[C@@H](c1ccc(OC)c(Br)c1)O2	-2%	-12%	0%
Cc1c(NC(=S)N/N=C/C=C/c2ccccc2)c(=O)n(-c2ccccc2)n1C	0.79µM*	0.32µM*	/
C=CCN(C(=O)c1ccc(Cl)cc1)c1ccccc1C(=O)NCC(=O)O	-6%	8%	/
COc1ccccc1NS(=O)(=O)c1cccc(C(=O)N/N=C/c2cn(-c3ccccc3)nc2-c2ccccc2)c1	6.3µM*	1.6µM*	0%
O=[N+]([O-])c1ccccc1S(=O)(=O)NCc1cccnc1	-6%	18%	1%
COc1cc(C(=O)N/N=C/c2cc([N+](=O)[O-])cs2)cc(OC)c1OC	?	4µM*	1%
COCCN(C(=S)Nc1cccc(C)c1)C(C)c1cccnc1 (configuration not stated)	-4%	11µM*	1%
SMILES	Gal4-VP16 FLuc	RORg inh	KinaseGlo FLuc
O=C(c1ccncc1)N1N=C(C2CC2)CC1(O)C(F)(F)F (configuration not stated)	-17%	11µM*	/
CCn1c(-c2csc(-c3ccc(Cl)cc3)n2)n[nH]c1=S	?	1.3µM*	-3%
Cc1ccc(OC(C)C(=O)N2CC(=O)Nc3ccccc32)cc1 (configuration not stated)	-16%	4%	/
O=C(O)Cn1ncc2ccccc2c1=O	7%	-6%	-2%
Cc1sc2nc(SCC(=O)N3CCOCC3)[nH]c(=O)c2c1-c1ccccc1	-17%	5%	/
COc1ccc(-n2nc3c(N4CCC(C(=O)NCc5cccc(C)c5)CC4)nnc(C)c3c2C)cc1	20µM*	?	/
Cc1ccc(NC(=O)C(=S)NCc2ccco2)cc1	11%	1%	0%
COC(=O)Cn1c(CCS(=O)(=O)c2ccc(C)cc2)nc2ccccc21	2%[0.365 µM]	3%	1%
COCCNc1nc(C)c(C(C)=O)s1	0%	3%	0%
O=C(CCCOc1ccccc1)Nc1nccs1	2%	-35%	9%
COc1cccc(Nc2nc(N)nc(CCl)n2)c1	-21%	-19%	/
N#C/C(=C\c1c(F)cccc1Cl)C(=O)NC1CC1	4%	13%	/
CC(C)c1ccccc1NC(=O)COc1ccc(C(=O)NCCc2ccccc2)cc1	18µM*	?	3%
COc1ccc(C(=O)OCC(=O)Nc2ccc(Cl)cn2)cc1	9%	-7%	-2%
